From PubChem BioAssay

The molecules below were run on Chordin-like protein 2 (CHRDL2) (assay: CHRDL2 small-molecule binders, primary screen, biochemical, small-molecule microarray, 635 nm fluorescence (AID 1126;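 note: printed compound slides probed with Chrdl2 protein at 4 µg/mL for 1 h at 4 C; score merges 667 nm emission intensity with signal to noise over three replicate slides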)). Conditions: small-molecule microarray binding, fluorescence 635 nm; higher = more signal.
Molecule [N-]=[N+]=Nc1ccccc1C[C@]1(C(N)=O)N=C(c2ccc(OCCCO)cc2)O[C@H]1c1ccccc1N=[N+]=[N-] has a composite z-score of -0.321.
In the case of COc1cc(CO)cc(I)c1O[C@H]1C=C(C(=O)NCCO)C[C@@H](NCc2ccc(F)cc2)[C@@H]1O, the composite z-score is reported as 0.306.
CCCC[C@@H]1C[C@H]1[C@@H](NC(=O)c1cccs1)c1ccc(C(F)(F)F)cc1 gave a composite z-score of 0.149.
In the case of COCCOC(=O)N1C(=O)[C@@]2(c3cc(C#CC4=CCCCC4)ccc31)[C@H](C(N)=O)[C@H]1C(=O)O[C@H](c3ccccc3)[C@H](c3ccccc3)N1[C@@H]2c1ccccc1OCCO, the composite z-score is reported as 0.588.
Work on O=C1OCCC=C[C@H]2OC34C=CCN(Cn5nnc6ccccc65)C(=O)[C@H]3N(CCCCCCO)C(=O)[C@@H]4C12 (stereo partly specified) yielded a composite z-score of -1.31.
Work on Cc1ccc(S[C@]2(C(=O)O)CC(=O)N(Cc3cc(C(F)(F)F)cc(C(F)(F)F)c3)[C@@H]2c2ccc(CO)cc2)cc1 yielded a composite z-score of -2.37.

The molecules below were run against Concanavalin-A (Canavalia ensiformis) (UniProt P02866) (assay: ConA small-molecule binders, primary screen, artefact control for SMM control protein annotation, biochemical, small-molecule microarray, Alexa647 label, 635 nm (AID 1127;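 note: z combines 667 nm emission intensity with signal-to-noise across three replicate slides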)). Conditions: ConA-A647 binding fluorescence, higher = more signal.
Concanavalin-A (Canavalia ensiformis), sequence (P02866 whole entry, looked up): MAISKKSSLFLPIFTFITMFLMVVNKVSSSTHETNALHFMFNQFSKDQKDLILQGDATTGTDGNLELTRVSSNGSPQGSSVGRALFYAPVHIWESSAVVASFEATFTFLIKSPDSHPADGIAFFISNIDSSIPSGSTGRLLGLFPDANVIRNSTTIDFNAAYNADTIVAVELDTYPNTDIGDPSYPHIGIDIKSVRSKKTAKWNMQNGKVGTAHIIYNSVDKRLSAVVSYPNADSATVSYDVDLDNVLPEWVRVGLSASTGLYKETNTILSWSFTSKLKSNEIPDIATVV
With CCOC(=O)C[C@H]1[C@H](OC(=O)c2ccccc2-c2ccccc2)[C@@H](NC(=O)c2ccc(-c3ccccc3)cc2)c2cc(OCCCO)ccc2N1C(=O)c1ccc2ccccc2n1 the composite z-score was 0.513.
In the case of C=CCC(OC(C)=O)[C@@H]1[C@@H](N(Cc2ccc(-c3ccccc3)cc2)C(=O)Cc2ccc(F)cc2)c2cc(OCCCO)ccc2N1C(=O)Cc1ccc(OC)cc1 (stereo partly specified), the composite z-score is reported as 0.774.
For O=C(NCC(F)(F)F)[C@@H]1c2ccccc2C(=O)N(Cc2ccc(OC(F)(F)F)cc2)[C@H]1c1ccc(CO)cc1, the composite z-score was 0.711.
Work on COC(=O)CCCCCCC(=O)Nc1ccc(NC(=O)CCCC[P+](c2ccccc2)(c2ccccc2)c2ccccc2)cc1 yielded a composite z-score of 0.0666.
CCCCCCc1nc(C2CC2)cc2c1[Si](C(C)C)(C(C)C)OC2 showed a composite z-score of -0.334.
O=C1O[C@H](c2ccccc2)[C@H](c2ccccc2)N2[C@H]1[C@@H](C(=O)Nc1nc3ccccc3s1)[C@]1(C(=O)Nc3ccccc31)[C@H]2c1ccc(OCCO)cc1 showed a composite z-score of 1.12.
Molecule C=C(/C(=C/C[C@H](OC(=O)c1ccncc1)c1ccc(CO)o1)c1cc(C(=O)OC)ccc1OC)C(C)C has a composite z-score of 0.557.
Work on CN(C)C(=O)[C@@]1(CCS(=O)(=O)c2ccccc2)N=C(c2ccc(OCCCO)cc2)O[C@H]1c1ccccc1 yielded a composite z-score of 0.761.
O=C1OCCC/C=C\[C@H]2OC34C=CCN(CCN5CCOCC5)C(=O)[C@H]3N(CCCCCCO)C(=O)[C@@H]4C12 (stereo partly specified) showed a composite z-score of -0.324.
O=C1C2C=CC(C(O)c3ccc(Br)cc3)N(Nc3ccccc3F)C2C(=O)N1c1ccccc1 (stereo unspecified) showed a composite z-score of 0.667.
In the case of CCCCC(=C=CC[C@@H](O)c1ccccc1OCCO)C[C@@H](O)COCc1ccccc1, the composite z-score is reported as -0.525.
In the case of O=C1O[C@@H](c2ccccc2)[C@@H](c2ccccc2)N2[C@@H](c3ccc(O)cc3)[C@]3(C(=O)Nc4ccc(C#CC5=CCCCC5)cc43)[C@@H](C(=O)NC[C@H](O)c3ccccc3)[C@H]12, the composite z-score is reported as 1.05.
For NC(=O)NCC#Cc1ccc2c(c1)[C@]1(C(=O)N2)[C@H](C(=O)NC[C@H](O)c2ccccc2)[C@H]2C(=O)O[C@H](c3ccccc3)[C@H](c3ccccc3)N2[C@@H]1c1ccc(OCCO)cc1, the composite z-score was 0.798.
Work on CC(C)N1CC=CC23O[C@@H]4C=CCOC(=O)[C@@H]4[C@H]2C(=O)N(CCCO)[C@@H]3C1=O (stereo partly specified) yielded a composite z-score of 0.234.
In the case of N#Cc1ccc(C(O)C2C=CC3C(=O)N(c4ccccc4)C(=O)C3N2Nc2ccccc2)cc1 (stereo unspecified), the composite z-score is reported as 0.73.
In the case of CCCCN1CC=CC23O[C@@H]4/C=C\CCC(C)OC(=O)C4[C@H]2C(=O)N(C(CO)C(C)C)[C@@H]3C1=O (stereo partly specified), the composite z-score is reported as -0.409.
Molecule C=CCN1Cc2ccccc2[C@H]2OC(c3ccc(OCCCO)cc3)=N[C@@]2(CC=C)C1=O has a composite z-score of 0.85.
With CC(CO)N1C(=O)[C@@H]2[C@H]3C(=O)OCC=C[C@H]3OC23C=CCN(CCN2CCOCC2)C(=O)[C@@H]13 (stereo partly specified) the composite z-score was -0.22.
CCCCCCc1nc(-c2cc(C)c(OC)c(C)c2)c(C)c2c1[Si](C(C)C)(C(C)C)OC2 showed a composite z-score of -0.112.
In the case of C=C(COC)/C(=C/C[C@H](OC(=O)c1ccncc1)c1ccccc1OCCO)c1cnc2ccccc2c1, the composite z-score is reported as 1.03.
CO[C@H]1O[C@H](CO)[C@@H](OC(=O)Nc2ccc3c(c2)OCO3)[C@H](OC(=O)c2cc3ccccc3[nH]2)[C@H]1OC(=O)c1cc2ccccc2[nH]1 was tested, and the composite z-score was -0.391.
In the case of O=C1N(Cc2ccccc2)c2ccccc2[C@@H]2OC(c3ccc(OCCCO)cc3)=N[C@]12Cc1ccccc1, the composite z-score is reported as 1.11.
For CCOC(=O)c1ccc(NC(=O)O[C@H]2[C@H](OC(=O)Nc3ccc4c(c3)OCO4)[C@@H](OC(=O)Nc3ccc4c(c3)OCO4)[C@@H](OC)O[C@@H]2CO)cc1, the composite z-score was 1.14.
Molecule C=CCC(OC(C)=O)[C@@H]1[C@@H](N(Cc2cccc3ccccc23)C(=O)Cc2ccc(OC)cc2)c2cc(OCCCO)ccc2N1C(=O)c1ccc2ccccc2n1 (stereo partly specified) has a composite z-score of -0.212.
COCCCNC(=O)[C@@]1(Cc2ccccc2CN=[N+]=[N-])N=C(c2ccc(OCCCO)cc2)O[C@H]1c1ccccc1 showed a composite z-score of 1.03.
COC(=O)[C@@]1(Cc2ccccc2)[C@H]2c3cc(C(=O)N(C)C)n(CCc4ccc(O)c(OC)c4)c3C[C@H]2CN1C(=O)c1ccccc1 showed a composite z-score of 0.151.
Molecule CN1C(=O)C2C=CC(C(O)COCc3ccccc3)N(N(c3ccccc3)c3ccccc3)C2C1=O (stereo unspecified) has a composite z-score of 0.671.
CC(c1ccccc1)C(O)C1C=CC2C(=O)N(c3ccccc3)C(=O)C2N1Nc1ccc([N+](=O)[O-])cc1 (stereo unspecified) was tested, and the composite z-score was 1.12.
[N-]=[N+]=NCc1ccccc1[C@H]1OC(c2ccc(OCCCO)cc2)=N[C@@]1(CCS(=O)(=O)c1ccccc1)C(=O)N1CCCCC1 was tested, and the composite z-score was 1.2.
For [N-]=[N+]=Nc1ccccc1C[C@]1(C(N)=O)N=C(c2ccc(OCCCO)cc2)O[C@H]1c1ccccc1N=[N+]=[N-], the composite z-score was 1.12.
COc1cc(CO)cc(I)c1O[C@H]1C=C(C(=O)NCCO)C[C@@H](NCc2ccc(F)cc2)[C@@H]1O showed a composite z-score of 0.0901.
Work on CCCC[C@@H]1C[C@H]1[C@@H](NC(=O)c1cccs1)c1ccc(C(F)(F)F)cc1 yielded a composite z-score of -0.162.
Work on COCCOC(=O)N1C(=O)[C@@]2(c3cc(C#CC4=CCCCC4)ccc31)[C@H](C(N)=O)[C@H]1C(=O)O[C@H](c3ccccc3)[C@H](c3ccccc3)N1[C@@H]2c1ccccc1OCCO yielded a composite z-score of 1.11.
O=C1OCCC=C[C@H]2OC34C=CCN(Cn5nnc6ccccc65)C(=O)[C@H]3N(CCCCCCO)C(=O)[C@@H]4C12 (stereo partly specified) gave a composite z-score of -0.718.
Work on Cc1ccc(S[C@]2(C(=O)O)CC(=O)N(Cc3cc(C(F)(F)F)cc(C(F)(F)F)c3)[C@@H]2c2ccc(CO)cc2)cc1 yielded a composite z-score of -1.24.
